Source: PubChem (several laboratories)
sPLA2-III inh = Blocks human group III sPLA2 activity; Q9NZ20; QFRET BODIPY PC-A2 liposome hydrolysis, fluorescence; inhibition, % at 12.2 µM; actives 0.56% (n = 370,000);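 active = inhibition above mean plus 3 SD of compounds lying within the high and low control bounds, cut at about 19% in these data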
Target sequence (Q9NZ20 whole entry, looked up): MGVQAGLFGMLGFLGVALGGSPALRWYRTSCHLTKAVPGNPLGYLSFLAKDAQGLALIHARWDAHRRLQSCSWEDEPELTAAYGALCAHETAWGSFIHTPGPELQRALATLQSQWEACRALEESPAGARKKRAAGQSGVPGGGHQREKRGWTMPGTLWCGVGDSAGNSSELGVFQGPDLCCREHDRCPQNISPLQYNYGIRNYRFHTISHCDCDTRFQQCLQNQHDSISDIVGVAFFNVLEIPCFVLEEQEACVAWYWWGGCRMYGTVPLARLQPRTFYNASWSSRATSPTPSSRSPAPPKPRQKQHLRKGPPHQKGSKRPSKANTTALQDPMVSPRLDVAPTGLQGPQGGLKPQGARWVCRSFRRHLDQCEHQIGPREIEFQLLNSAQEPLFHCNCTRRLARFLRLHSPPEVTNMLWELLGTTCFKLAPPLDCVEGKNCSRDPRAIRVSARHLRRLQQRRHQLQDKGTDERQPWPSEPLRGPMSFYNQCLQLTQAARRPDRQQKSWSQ
DAGLB inh = blocks human DAGLB lipase activity; inhibition, % at 5.17 µM; HEK293T DAGLB membrane lysate, EnzChek fluorogenic substrate; AID 504411; actives 0.059% (n = 340,000); in the data active = inhibition above about 34%
H9c2 protect = myocardial damage modulation in H9c2 cells | H9c2 cardiomyocytes, H2O2 injury protection, ATPLite, 2 h | protection from H2O2 cell death, % at 20 µM | actives 0.63% (n = 360,000);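 active = compounds giving at least 50% protection of heart cells from peroxide-induced death in the single-dose screen, raw or plate-pattern-corrected value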
ABHD5-PLIN5 inh = inhibitors of human ABHD5-perilipin-5 interaction; Split G. princeps luciferase complementation, luminescence, 4 h; Q00G26+Q8WTS1; AID 602281; inhibition, % at 4 µM; actives 0.78% (n = 360,000);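 active = inhibition above the mean inhibition across every tested compound plus 3 SD, cut at about 22% in these data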
Rtt109 Vps75 = C. albicans Rtt109 histone acetyltransferase inhibition. Q5AAJ8. purified Rtt109/Vps75, ThioGlo CoA-SH fluorescence, 4 h. inhibition, % at 34.9 µM. actives 0.16% (n = 330,000). AID 540336;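 active = inhibition of at least 50% in every replicate; inconclusive = best replicate reaches 50% inhibition but some replicates fall short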
Myeloid diff MLP = myeloid differentiation induction. calls only at 10 µM. actives 1% (n = 360,000). ER-HoxA9 myeloid progenitors, lysozyme-GFP differentiation, flow cytometry;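 active = normalized GFP-positive differentiation at or above the plate's own cutoff, the solvent-only control mean plus 3 SD; inconclusive = no clear call, values can overlap the other calls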;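 note: cells exposed to compound for four days before flow analysis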
Of the large screens only hits and unclear results are named; the others gave an inactive call. Most compounds without a hit are left out; they make up all but 2.9% or so of the library.

CCn1c2ccccc2c2cc(NC(=O)CSc3nnc(-c4ccccc4)o3)ccc21	Myeloid diff MLP active
O=C(O)CNC(=O)c1ccccc1Br	none
O=C(CO)C(O)C(O)C(O)CO (centres undefined)	Myeloid diff MLP active
Cc1cc(NS(=O)(=O)c2cn(C)nc2C)no1	Myeloid diff MLP active
Cc1ccc(-c2n[nH]c(=O)c3ccccc23)cc1N	H9c2 protect 68
O=c1oc(-c2ccco2)nc2c1cnn2-c1ccccc1	H9c2 protect 51
Cc1ccc(C(=O)NCCNC(=O)COc2ccccc2Cl)cn1	Rtt109 Vps75 51
c1cnc2ccc3ncccc3c2c1	none
CC(C)NC(=O)CCc1nnc(Cc2cccc(C(F)(F)F)c2)o1	none
COc1ccc(S[C@]2(C(=O)NC3CC3)CC(=O)N[C@@H]2c2ccc(OC)cc2)cc1	none (no result: DAGLB inh, H9c2 protect, ABHD5-PLIN5 inh, Rtt109 Vps75, Myeloid diff MLP)
Nc1ccc(-c2c3ccc(=O)cc-3oc3cc(O)ccc23)c(C(=O)O)c1	Myeloid diff MLP active (no result: sPLA2-III inh)
Cc1ccc(NC(=O)c2ccc([N+](=O)[O-])o2)c(C)c1	Myeloid diff MLP active
CC(C)C[C@H]1CN([C@@H](CC(C)C)CN2CCC[C@@H]2CN2C(=S)NC[C@@H]2Cc2ccc(O)cc2)C(=S)N1CCc1ccccc1	none (no result: DAGLB inh, Rtt109 Vps75)
COc1cc(C)ccc1S(=O)(=O)NC(=O)C1(C)CCN1C(=O)Cc1ccc(Cl)cc1Cl (centres undefined)	Myeloid diff MLP active (no result: DAGLB inh, Rtt109 Vps75)
NNC(=O)c1csc(-c2ccc(C(F)(F)F)cc2Cl)n1	Myeloid diff MLP active
COc1ccccc1C(=O)NNC(=O)c1cccc(Br)c1	none
Cc1ccc2nc(N(CCCN(C)C)C(=O)c3ccc4c(c3)CCCC4)sc2c1	ABHD5-PLIN5 inh 22, Rtt109 Vps75 63
COc1cccc(CN2CCN(CCc3ccccc3)C(CCO)C2)c1OC (centres undefined)	Myeloid diff MLP active
Cc1ccc(NC(=O)CCNC(=O)c2ccc([N+](=O)[O-])cc2)cc1C	Myeloid diff MLP active
C/C(=N\NC(=O)c1nnn(-c2nonc2N)c1CN1CCCCC1)c1ccccc1O	H9c2 protect 63 (no result: Myeloid diff MLP)
O=C(COC(=O)CNC(=O)c1ccccc1F)Nc1ccc(Cl)cn1	none
COc1cccc(OC)c1C(=O)Nc1ccc(N2CCCC2)cc1	none
O=C1c2ccccc2C(=O)N1CC(O)COc1cccc2ccccc12 (centres undefined)	none (no result: DAGLB inh, Rtt109 Vps75)
COc1ccccc1-c1ccc(/C=C2\C=CC(=O)O2)o1	none (no result: DAGLB inh)
CCOC(=O)CC(=O)CSc1ccc2nnc(-c3ccc(C)cc3)n2n1	Myeloid diff MLP active
Cc1cccc(C)c1-n1nnnc1C(C)(C)N1CCN(N=O)CC1	none
COc1cccc(-c2nnc(NC(=O)c3ccc(Cl)s3)o2)c1	H9c2 protect 58
O=C(Nc1ccc(Br)cc1Cl)Nn1cnnc1	none
O=C1CCN(Cc2ccc([N+](=O)[O-])cc2)CCN1CCO	none
COc1ccc2cc(C#N)c(SCC(=O)NNC(=O)Cc3ccccc3)nc2c1	none
COc1ccc(CC(=O)Nc2ccc(S(=O)(=O)Nc3cc(OC)nc(OC)n3)cc2)cc1	none
COC1=C(NCc2ccc3c(c2)OCO3)C(=O)C(OC)=C(NCc2ccc3c(c2)OCO3)C1=O	none
Cc1ccc(-n2sc3ccccc3c2=O)cc1S(=O)(=O)N1CCCCC1	ABHD5-PLIN5 inh 104.1
O=C1CCCc2c1[nH]c1c(Br)cccc21	none
CCOC(=O)c1cc(-c2ccc(/C=N\n3cnnc3)o2)ccc1Cl	H9c2 protect 67
Cc1cccc2cc(C#N)c(NCCNS(=O)(=O)c3ccc4c(c3)OCCO4)nc12	Myeloid diff MLP active
COc1ccc(NC(=O)C(C2CC2)n2c(=O)c(-c3ccco3)nc3ccccc32)cc1 (centres undefined)	none (no result: DAGLB inh, H9c2 protect, Rtt109 Vps75)
CCOC(=O)C1(Cc2cccc(F)c2)CCN(Cc2nc(CC)[nH]c2C)CC1	Myeloid diff MLP active
COc1ccc2[nH]c(=O)c(CN(CC3CCCO3)S(=O)(=O)c3ccccc3F)cc2c1 (centres undefined)	H9c2 protect 52.7
C/C(=N\NC(=O)C1CCCC1)c1ccc(C(C)C)cc1	none
CN(C)S(=O)(=O)c1cccc(-n2sc3ccccc3c2=O)c1	ABHD5-PLIN5 inh 47.3, Rtt109 Vps75 inconclusive
CC(=O)c1ccc2cccc3c2c1N=CN3C	Myeloid diff MLP active
C[C@H](NC(=O)[C@@H]1Cc2ccccc2CN1)C(=O)NCC1CCCO1 (some centres undefined)	none
O=Cc1ccc2ccc3cccnc3c2n1	none
CC1=C(C(N)=O)C(c2cccnc2)n2nc(-c3cccc(Cl)c3)nc2N1 (centres undefined)	none
CCN(CC)C(=O)C(=O)Nc1ccc(Oc2ccccc2)cc1	none
CC(OC(=O)C1CC1)C(=O)Nc1ccc([N+](=O)[O-])cc1Cl (centres undefined)	Myeloid diff MLP active
CCC(C)[C@H](NC(=O)NC1CCCc2ccccc21)C(=O)O (some centres undefined)	Myeloid diff MLP active
COc1cc2c(cc1NC(=O)CN1C(=O)NC3(CCc4ccccc43)C1=O)oc1ccccc12 (centres undefined)	ABHD5-PLIN5 inh 35, Myeloid diff MLP inconclusive
COc1cc(/C=C/C(=O)O)cc(S(=O)(=O)Nc2cc(C(F)(F)F)ccc2N2CCOCC2)c1OC	none
O=C(Nc1ccc(NC(=O)c2ccc([N+](=O)[O-])o2)cc1Cl)c1ccco1	none
CCOC(=O)N1CCN(C(=O)CN(C2CCCCC2)S(=O)(=O)c2ccc(Cl)cc2)CC1	Myeloid diff MLP active
N#Cc1cccc(NC(=O)CSc2ccccc2)c1	none
O=C(Nc1nc(-c2ccco2)c(-c2ccco2)s1)c1ccc(F)cc1F	none
COc1ccc(-n2c(SCC(=O)Nc3ccc(Oc4ccccc4)cc3)nnc2-c2cccnc2)cc1	none (no result: DAGLB inh, H9c2 protect, ABHD5-PLIN5 inh, Rtt109 Vps75, Myeloid diff MLP)
CCOC(=O)c1ccc2c(c1)nc(C1CCN(S(=O)(=O)c3cccs3)CC1)n2CC	Myeloid diff MLP inconclusive
COc1ccc(NC(=S)N2CCC(C(=O)c3ccc(F)cc3)CC2)c(OC)c1	none
COc1cccc(C2NC(=O)NC(C)=C2C(=O)Nc2ccc(C)cc2)c1OC (centres undefined)	Myeloid diff MLP active
CC(=O)Oc1cc2oc(=O)cc(C)c2cc1OC(C)=O	none
